Avidin bead fluor: green autofluorescence of compounds with avidin beads – biophysical, 488/530 nm, flow cytometry, artefact control, profiling panel; 0.38% of 220,000 active; fluorescence (KMESF) at 10 µM; AID 1775, 2009; compound fluorescence 488/530 nm; hits give high values; in the data active = fluorescence above about 47
RGS16-Gao: modulators of RGS16 binding to Galphao, primary screen, biochemical, human proteins, multiplexed bead flow cytometry; Regulator of G-protein signaling 16 (Homo sapiens) + Guanine nucleotide-binding protein …; bead-based flow cytometry RGS16-Galphao binding, fluorescence; actives lie on both sides; binding response (% of control), % at 10 µM; 0.38% of 220,000 active; call rule not given here;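 also: Galphao activated by GDP with aluminum fluoride before binding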
RGS8-Gao reg: RGS8-Galphao binding modulators, primary screen, biochemical, multiplexed bead flow cytometry | Guanine nucleotide-binding protein G(o) subunit alpha (Homo sapiens), P09471 | response (percent of control binding), % at 10 µM | 0.34% of 220,000 active | actives lie on both sides | AID 1423, 2008; in the data active = response below about 60% or above about 140%; inactive = in between;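 also: Galphao activated as the GDP aluminium fluoride complex binding bead-coupled RGS8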
Target sequence (P09471 whole entry, looked up): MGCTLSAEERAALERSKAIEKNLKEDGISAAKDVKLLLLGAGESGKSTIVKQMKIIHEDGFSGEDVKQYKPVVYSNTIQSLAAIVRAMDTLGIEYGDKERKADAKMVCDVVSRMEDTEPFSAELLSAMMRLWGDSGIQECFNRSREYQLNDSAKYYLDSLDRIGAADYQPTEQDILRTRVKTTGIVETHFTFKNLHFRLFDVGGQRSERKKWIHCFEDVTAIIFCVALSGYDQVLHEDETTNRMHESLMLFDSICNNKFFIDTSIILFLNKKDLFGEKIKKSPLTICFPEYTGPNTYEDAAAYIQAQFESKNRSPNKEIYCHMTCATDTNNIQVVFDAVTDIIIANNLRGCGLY
RGS7-Gao: RGS7-Galphao binding modulators, primary screen, biochemical, multiplexed bead flow cytometry. 0.35% of 220,000 active. actives lie on both sides. binding response (% of control), % at 10 µM. AID 1439, 2008; in the data active = binding response below about 49% or above about 150%; inconclusive = no clear call, values can overlap the other calls; inactive = in between;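 also: fluorescent Galphao held in activated GDP-AlF4 state binding bead-coupled RGS7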
RGS4-Gao reg: modulators of RGS4 binding to Galphao, primary screen, biochemical, multiplexed bead flow cytometry | Guanine nucleotide-binding protein G(o) subunit alpha (Homo sapiens), P09471 | actives lie on both sides | binding response (% of control), % at 10 µM | 0.33% of 220,000 active | AID 1415, 2008; in the data active = binding response below about 49% or above about 150%; inactive = in between;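 also: fluorescent Galphao activated with aluminum fluoride binding bead-coupled RGS4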
GSH fluor: compound fluorescence on glutathione beads, profiling panel, artefact control, biophysical, 488/530 nm, flow cytometry; GSH beads flow cytometry, compound fluorescence 488/530 nm; hits give high values; fluorescence (KMESF) at 10 µM; 0.25% of 190,000 active; AID 1776, 2009; in the data active = fluorescence above about 89;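 also: glutathione beads carrying GST-tagged Bcl family fusion proteins plus one bare bead set; values are compound well signal with DMSO vehicle wells as background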
Active calls of the source: *; ? = inconclusive; · = no result given; + = active, no number; [ ] = another dose, or the depositor's remark. Hits are enriched below; roughly 1.2% of the tested compounds scored in any of these assays.

SMILES	Avidin bead fluor	RGS16-Gao	RGS8-Gao reg	RGS7-Gao	RGS4-Gao reg	GSH fluor
COc1ccccc1N1CCN(/N=C/C(Cl)=C/c2ccccc2)CC1	7	97	99	?	99	·
CC(=O)N/C(=C/c1ccc(OS(=O)(=O)c2ccc(C)cc2)cc1)C(=O)NCCCO	2	87	93	?	81	·
CCOC(=O)c1nn(-c2ccccc2)c(=O)cc1SC(C)CC (stereo unspecified)	100*	103	101	144	110	32
Cc1nnc(SCC(=O)NCC2CCCO2)n1-c1ccccc1 (stereo unspecified)	9	100	99	95	97	273*
COc1cccc2sc(/N=C/N(C)C)nc12	7	99	102	?	101	·
O=C(COc1ccccc1-c1ccccc1)N/N=C/c1ccccn1	9	107	103	107	104	28
COc1ccc(C2/C=C\CN(C(=O)NC(C)C)CC(=O)N2Cc2ccc(F)cc2)cc1 (stereo unspecified)	7	106	105	?	97	·
CN(C(=O)c1cc2nc(-c3ccco3)cc(C(F)(F)F)n2n1)C1CCCCC1	5	35	47*	35*	39*	31
O=C(CN1C(=O)NC2(CCCCCC2)C1=O)N1CCN(S(=O)(=O)c2ccc(Cl)cc2)CC1	49*	91	94	107	99	22
COc1cccc(CN2CCN(c3nc4nonc4nc3NC3CC3)CC2)c1	10	105	103	102	102	21
O=C(N/N=C/c1ccc(-c2ccccc2[N+](=O)[O-])o1)c1cncc(Br)c1	83*	23	80	78	85	6
COc1ccc(CCNC(=O)/C=C/c2ccc(C)cc2)cc1OC	12	103	103	101	103	22
Cn1c2ccccc2c2cnn(CC(=O)N3CCCCC3)c(=O)c21	·	100	101	?	99	·
COC(=O)C1=C(C)OC(N)=C(C#N)C1c1ccsc1 (stereo unspecified)	8	117	106	110	117	89*
N#CCCn1cc(/C=N/N=C2\NC(=O)C(CC(=O)O)S2)c(-c2ccc(F)cc2)n1 (stereo unspecified)	6	111	112	?	109	·
NC(=O)c1c(NC(=O)CN2C(=O)CCC2=O)sc2c1CCCCC2	8	113	105	106	105	28
Nc1ccc2nc(-c3ccc(N)c(Cl)c3)[nH]c2c1	7	102	102	101	101	12
Cc1ccc(NC(=O)C2CC(=O)Nc3nncn32)cc1 (stereo unspecified)	13	99	99	97	99	13
O=C(NC1CCCCC1)C(c1ccco1)N(C(=O)c1csnn1)C1CCCC1 (stereo unspecified)	3	26	28*	29*	36*	30
Cc1oc(C)c2c(=O)ccc3c(c12)OC(N)=C(C#N)C3c1ccccc1 (stereo unspecified)	6	104	104	105	101	585*
Cc1ccc(CN2CCN(C(=O)C3CCCO3)CC2)cc1 (stereo unspecified)	6	108	101	101	100	50
COc1ccc(C(=O)Nc2ccc(S(=O)(=O)N3CCOCC3)cc2)cc1OC	12	102	101	100	102	35
COP(=O)(OC)C(NC(=O)Nc1ccccc1)c1ccccc1 (stereo unspecified)	7	108	104	?	109	·
Cc1oc(C)c2c(=O)ccc3c(c12)OC(N)=C(C#N)C3c1ccccc1Cl (stereo unspecified)	23	101	102	97	102	138*
Cc1nn(CC(=O)O)c(=O)c2ccccc12	7	107	104	108	108	263*
SMILES	Avidin bead fluor	RGS16-Gao	RGS8-Gao reg	RGS7-Gao	RGS4-Gao reg	GSH fluor
CCOCCCN1C(=O)CN(C2CCC(C)CC2)C(=O)C1c1ccc(C)cc1 (stereo unspecified)	25	105	100	100	97	12
CN1CC(=O)N(CCOc2ccccc2)C1=O	8	107	101	99	102	263*
CCc1ccc(C(=O)c2cnc3ccc(OC)cc3c2N2CCN(CC)CC2)cc1	15	104	104	103	106	14
O=C(CSc1nnc(-c2ccncc2)o1)N1CCc2ccccc2C1	47*	110	105	110	102	12
O=c1c(-c2ccccc2)c1-c1ccccc1	7	99	98	103	100	70
CC(=O)N(C)c1ccc(NS(=O)(=O)c2cc(Cl)ccc2Cl)cc1	14	79	96	98	102	12
O=c1oc2ccccc2cc1-c1nc2c(s1)CCc1ccccc1-2	10	105	100	103	96	12
Cc1ccc(OCCOCCN(C)C)c(Cl)c1	17	101	100	103	103	10
CC1Oc2ccccc2N(CC(=O)NCC2CCCO2)C1=O (stereo unspecified)	54*	104	102	108	102	20
O=C(c1ccco1)N1CCN(C(c2ccc(F)cc2)c2nnnn2Cc2cccs2)CC1 (stereo unspecified)	7	127	111	101	107	260*
CCN(CC)c1ccc2cc(-c3nc(-c4ccc(OC)cc4)cs3)c(=O)oc2c1	636*	923*[activator]	177*[activator]	+[activator]	808*[activator]	445*
CC(C)N(CC#CCC(O)(c1ccccc1)c1ccccc1)C(C)C	2	98	102	98	101	7
CCOC(=O)Cc1csc(NC(=O)c2c(O)c3c(n(CC(C)C)c2=O)CCCC3)n1	9	101	98	?	102	·
O=C(CC(C(=O)NCc1ccccc1)c1nc2ccccc2c(=O)[nH]1)NCc1ccccc1 (stereo unspecified)	4	96	101	?	100	·
O=C1c2ccccc2C(=O)N1CCc1nc2ccccc2c(=O)n1CCCn1ccnc1	8	120	105	104	108	272*
CCN(CC)CCNc1nc(-c2ccco2)c2c(c1C#N)CC(C)(C)OC2	48*	116	106	107	106	15
Cc1onc(-c2ccccc2)c1C(=O)Nc1ccncc1	50*	104	101	109	100	12
COc1ccc(C(=O)C2CCCN(S(=O)(=O)C(C)C)C2)c(C)c1 (stereo unspecified)	7	111	105	99	99	8
CC(C)(C)c1ccc(C(=O)NNC(=O)c2cccc(Br)c2)cc1	65*	107	108	146	118	32
C=CCNC(=O)CCCc1ccccc1	52*	100	101	114	101	22
COC(=O)CSc1nnc(-c2ccco2)n1Cc1ccco1	72*	119	104	127	107	27

Assay outcomes as filed in PubChem.
